PubChem BioAssay AID1159580 (chemical genetic matrix, 2015)
Several values for one entry are separate records, joined by “and”; a condition that tells them apart may be missing. Identical values can stand only once. In all, about 5,500 compounds went through this assay and about 2,000 (36%) were called active. Not shown: some 18% with an inconclusive outcome. Cut-off read from the data, not from the text of the source: active = normalized growth mostly below about 0.91 (no sharp cut-off); inconclusive = no clear call, values can overlap the other calls; inactive = mostly above about 0.92. Some of the results follow.

Assay: chemical genetic growth profiling, strain panel (AID 1159580);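 note: tested at 20 µM; growth read once vehicle control cultures reached saturation at 30 °C; 1 = growth at the plate median or of vehicle wells; lower values mean less growth of the strain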
Conditions: S. cerevisiae deletion strains, growth OD

Measured: normalized growth

CC1(C)C(=O)C=C[C@@]2(C)C1C[C@@H](O)[C@]1(C)C2CC[C@@]2(C)[C@H](c3ccoc3)OC(=O)[C@H]3O[C@]321 (stereo partly specified)
inactive: locus YAL021C, strain ccr4, stronger effect = lower value 0.988 | locus YAL026C, strain drs2, stronger effect = lower value 0.996 | locus YAL030W, strain snc1, stronger effect = lower value 0.995 | locus YBL061C, strain skt5, stronger effect = lower value 1 | locus YBR009C, strain hhf1, stronger effect = lower value 1 | locus YBR021W, strain FUR4, stronger effect = lower value 1 | locus YBR023C, strain chs3, stronger effect = lower value 1.01 | locus YBR171W, strain sec66, stronger effect = lower value 0.998 | locus YBR229C, strain ROT2, stronger effect = lower value 0.939 | locus YBR231C, strain swc5, stronger effect = lower value 1.01 | locus YBR279W, strain paf1, stronger effect = lower value 1 | locus YCL011C, strain gbp2, stronger effect = lower value 1.01 | locus YCL016C, strain dcc1, stronger effect = lower value 1 | locus YCL029C, strain bik1, stronger effect = lower value 0.969 | locus YCL061C, strain MRC1, stronger effect = lower value 0.998 | locus YCL069W, strain vba3, stronger effect = lower value 0.998 | locus YCR088W, strain abp1, stronger effect = lower value 0.999 | locus YDL005C, strain med2, stronger effect = lower value 0.999 | locus YDL035C, strain GPR1, stronger effect = lower value 0.956 | locus YDL040C, strain nat1, stronger effect = lower value 1 | locus YDL074C, strain BRE1, stronger effect = lower value 0.958 | locus YDL101C, strain DUN1, stronger effect = lower value 0.98 | locus YDL185W, strain tfp1, stronger effect = lower value 0.954 | locus YDL192W, strain arf1, stronger effect = lower value 0.979 | locus YDR001C, strain nth1, stronger effect = lower value 0.985 | locus YDR069C, strain doa4, stronger effect = lower value 1.01 | locus YDR101C, strain arx1, stronger effect = lower value 0.97 | locus YDR137W, strain rgp1, stronger effect = lower value 0.985 | locus YDR159W, strain sac3, stronger effect = lower value 1.01 | locus YDR162C, strain NBP2, stronger effect = lower value 0.949 | locus YDR195W, strain ref2 0.986 | locus YDR297W, strain sur2, stronger effect = lower value 1 | locus YDR318W, strain mcm21, stronger effect = lower value 0.972 | locus YDR334W, strain swr1, stronger effect = lower value 0.995 | locus YDR335W, strain msn5, stronger effect = lower value 0.996 | locus YDR388W, stronger effect = lower value 0.996 | locus YDR392W, strain spt3, stronger effect = lower value 1.01 | locus YDR502C, strain sam2, stronger effect = lower value 1 | locus YEL003W, strain gim4, stronger effect = lower value 1 | locus YEL037C, strain rad23, stronger effect = lower value 0.995 | locus YEL061C, strain CIN8 (second series), stronger effect = lower value 0.994 | locus YER015W, strain faa2, stronger effect = lower value 0.99 | locus YER016W, strain bim1, stronger effect = lower value 1 | locus YER110C, stronger effect = lower value 0.968 | locus YER111C, strain swi4, stronger effect = lower value 1 | locus YER155C, strain BEM2 (second series), stronger effect = lower value 1 | locus YER155C, strain BEM2, stronger effect = lower value 1.01 | locus YER167W, strain BCK2, stronger effect = lower value 0.973 | locus YFR010W, strain ubp6, stronger effect = lower value 0.984 | locus YGL078C, strain dbp3, stronger effect = lower value 0.992 | locus YGL086W, strain mad1, stronger effect = lower value 0.988 | locus YGL167C, strain pmr1, stronger effect = lower value 1.01 | locus YGL173C, strain kem1, stronger effect = lower value 1.01 | locus YGL227W, strain vid30, stronger effect = lower value 1.01 | locus YGL240W, strain doc1, stronger effect = lower value 1.01 | locus YGL248W, strain PDE1, stronger effect = lower value 0.961 | locus YGL253W, strain hxk2, stronger effect = lower value 1 | locus YGR135W, strain pre9, stronger effect = lower value 1.04 | locus YGR229C, strain SMI1, stronger effect = lower value 0.95 | locus YGR252W, strain gcn5, stronger effect = lower value 0.965 | locus YHR013C, strain ard1, stronger effect = lower value 1.01 | locus YHR027C, strain rpn1, stronger effect = lower value 0.986 | locus YHR030C, strain SLT2, stronger effect = lower value 0.966 | locus YHR079C, strain IRE1 (second series), stronger effect = lower value 0.99 | locus YHR079C, strain IRE1, stronger effect = lower value 0.936 | locus YHR094C, strain hxt1, stronger effect = lower value 0.978 | locus YHR129C, strain ARP1, stronger effect = lower value 0.987 | locus YHR142W, strain chs7, stronger effect = lower value 1.01 | locus YHR200W, strain rpn10, stronger effect = lower value 0.976 | locus YIL066C, strain RNR3, stronger effect = lower value 0.94 | locus YIL073C, strain SPO22, stronger effect = lower value 0.928 | locus YIL125W, strain kgd1, stronger effect = lower value 0.985 | locus YIR030C, strain dcg1, stronger effect = lower value 0.992 | locus YJL092W, strain hpr5, stronger effect = lower value 0.999 | locus YJL095W, strain BCK1 (second series), stronger effect = lower value 1 | locus YJL095W, strain BCK1, stronger effect = lower value 1.01 and 0.956 | locus YJL115W, strain asf1, stronger effect = lower value 0.997 | locus YJL129C, strain trk1, stronger effect = lower value 0.991 | locus YJL134W, strain LCB3, stronger effect = lower value 0.98 | locus YJL154C, strain vps35, stronger effect = lower value 0.992 | locus YJL164C, strain tpk1, stronger effect = lower value 1 | locus YJL166W, strain qcr8, stronger effect = lower value 1.01 | locus YJL168C, strain set2, stronger effect = lower value 0.998 | locus YJL187C, strain SWE1 (second series), stronger effect = lower value 1 | locus YJL187C, strain SWE1, stronger effect = lower value 1.02 | locus YJR043C, strain POL32, stronger effect = lower value 0.937
